High-throughput results: PubChem BioAssay, several laboratories
The list is not random: actives were taken first. Their share in the collection is about 4.7%.
tim10-1 inh – growth inhibitors of tim10-1 mutant yeast | S. cerevisiae tim10-1 ts strain growth, BacTiter-Glo, 24 h | inhibition, % at 20 µM | hit rate 2.2% among 330,000 | AID 463190;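 active = inhibition of at least 40%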;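 also: mutant grown at 25 °C; 0% = DMSO wells with yeast and 100% = wells holding no yeast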
tim23-1 inh – growth inhibitors of tim23-1 mutant yeast | S. cerevisiae tim23-1 growth, BacTiter-Glo luminescence, 24 h | inhibition, % at 20 µM | hit rate 1.3% among 330,000 | AID 463212;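 active = growth inhibition of the mutant yeast at or above 50%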;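 also: temperature-sensitive mutant grown at 25 °C; plate controls were DMSO-treated mutant yeast for no effect and medium wells lacking yeast for full effect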
PfHsp90 yeast 2 – reduces growth (ATP signal) of yeast expressing P. falciparum Hsp90; hit rate 0.32% among 310,000; S. cerevisiae expressing PfHsp90, BacTiter-Glo ATP, 48 h; yeast lacking PDR1 and PDR3 efflux regulators; inhibition, % at 9.4 µM;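 active = every replicate shows inhibition above about 80%, whatever the replicate mean, limit read from the data; inconclusive = mean inhibition reaches the set limit but some replicate falls short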;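 also: 0% = DMSO neutral controls and 100% = 20 µM radicicol positive controls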
TIM10 inh – inhibits growth of TIM10 yeast strain | AID 463195 | inhibition, % at 10 µM | S. cerevisiae TIM10 strain growth, BacTiter-Glo luminescence, 24 h | hit rate 1.4% among 330,000;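 active = inhibition of 40% or more at the single tested concentration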;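 also: wild-type TIM10 isogenic control strain grown at permissive 25 °C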
Calb FLC – affects C. albicans growth with fluconazole; C. albicans CaCi-2 (fluconazole-resistant clinical isolate) + fluconazole, Alamar Blue growth, 48 h; growth inhibition, % (no concentration beside the values); hit rate 0.57% among 300,000; AID 1979;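 active = growth inhibition above about 58% in most replicates, limit read from the data, passing the limit was not always enough; inconclusive = exactly half the replicates above a set limit; inactive = most replicates below a set limit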;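 also: all wells also contain fluconazole at 8 µg/ml as a sub-toxic cotreatment; 0% = median of DMSO wells and 100% = median of geldanamycin control wells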
SKKanGAS inh – blocks kanamycin growth of S. pyogenes SKKanGAS strain. BacTiter-Glo, 6 h. inhibition, % at 7.5 µM. hit rate 1.3% among 300,000. AID 1662;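 active = mean replicate score, as percent of positive control median, at least 50; inconclusive = mean below 50 but one replicate at or above 50; inactive = mean and every replicate below 50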;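 also: strain carries kanamycin resistance gene driven by streptokinase promoter and grows in 40 µg/ml kanamycin; loss of luminescence reflects streptokinase promoter inhibition or plain growth inhibition; 0% = median of DMSO wells and 100% = positive control at its reference dose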
tim10-1 confirm – tim10-1 yeast growth inhibition, confirmed | shares compounds with tim10-1 inh | S. cerevisiae tim10-1 ts strain growth, BacTiter-Glo, 24 h | inhibition, % at 20 µM | hit rate 56% among 7,400;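 active = inhibition of yeast growth at or above a set limit in either of two repeat tests at 20 µM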;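 also: tim10-1 mutant grown at permissive 25 °C to find synthetic lethal compounds; 0% = DMSO yeast wells and 100% = medium wells without yeast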
TIM10 conf – confirmation of TIM10 yeast growth inhibitors; shares compounds with TIM10 inh; S. cerevisiae tim10 strain growth, BacTiter-Glo luminescence, 24 h; inhibition, % at 10 µM; hit rate 63% among 4,600; AID 463215;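 active = inhibition of yeast growth at or above a set limit in either of two replicates at 10 µM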;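 also: this counterscreen used the strain with wild-type TIM10; 0% = yeast with DMSO and 100% = medium wells lacking yeast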
tim23-1 conf – confirmation of tim23-1 mutant yeast growth inhibitors | shares compounds with tim23-1 inh | S. cerevisiae tim23-1 growth, BacTiter-Glo luminescence, 24 h | inhibition, % at 20 µM | hit rate 83% among 4,400;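 active = inhibition above about 39% in either of two replicate wells at 20 µM, limit read from the data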;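 also: temperature-sensitive tim23-1 mutant grown at 25 °C; 0% = DMSO wells with yeast and 100% = medium wells without yeast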
Active calls of the source: *; ? = inconclusive; · = not tested or not shown.

SMILES	tim10-1 inh	tim23-1 inh	PfHsp90 yeast 2	TIM10 inh	Calb FLC	SKKanGAS inh	tim10-1 confirm	TIM10 conf	tim23-1 conf
Cc1ccc(C)c(N2CCN(C(=O)c3ccc4nsnc4c3)CC2)c1	57*	61*	-11	28	0	5	26	·	47*
COc1cccc(C(c2nnnn2Cc2ccco2)N2CCN(Cc3ccccc3)CC2)c1OC (stereo not drawn)	27	20	18	5	0	-1	·	·	·
COc1ccccc1NC(=O)c1ccc2nc(C)sc2c1	12	14	5	-1	28	-4	·	·	·
Cc1nn(Cc2ccc(F)cc2)c2sc(C(=O)Nc3ccccc3N3CCOCC3)cc12	18	6	5	14	-14	10	·	·	·
Cc1ccc(C=C2C(Cl)=C(Cl)C(Cl)=C2Cl)cc1	64*	74*	·	64*	-6	78*	78*	78*	53*
CCOC(=O)C1(Cc2cccc(Cl)c2)CCCN(C(=O)c2cnn(CC)c2)C1 (stereo not drawn)	8	3	13	-13	5	-1	·	·	·
CC1CCC/C=C/C(=O)c2c(O)cc(O)cc2CC(=O)O1 (stereo not drawn)	54*	53*	-22	40*	1	-1	49*	51*	54*
O=C(NCC(c1ccco1)N1CCN(c2ccccc2F)CC1)OCc1ccccc1 (stereo not drawn)	16	18	0	-1	-5	-5	·	·	·
CC(=O)C1=C(C)NC(SCC(=O)c2ccc(Cl)cc2Cl)=C(C#N)C1c1ccco1 (stereo not drawn)	55*	53*	-23	27	22	18	43*	·	50*
CCOC(=O)C(=Cc1ccc(-n2cncn2)cc1)C(=O)OCC	62*	52*	?	67*	29	-7	52*	47*	71*
CCOC(=O)CCNC(=O)N1CCCC(N(C)CCc2ccc(OC)c(OC)c2)C1 (stereo not drawn)	6	12	5	-11	4	2	·	·	·
CN(C)c1ccc(N2C(=NC(=O)COc3ccccc3)SC3CS(=O)(=O)CC32)cc1 (stereo not drawn)	4	-15	10	3	·	-5	·	·	·
C=CCNC1=C(Cl)C(=O)N(Cc2ccccc2)C1=O	-34	-9	-4	-31	0	2	·	·	·
Oc1ccccc1CN1CCCC(N2CCc3ccccc3C2)C1 (stereo not drawn)	-15	5	19	-1	-14	-5	·	·	·
Cc1c(Cl)cccc1N=c1c([N+](=O)[O-])nn(-c2ccccc2)n1O	13	13	8	8	-3	7	·	·	·
CSCCC(NC(=O)COc1ccccc1)C(=O)N1CCCCCC1 (stereo not drawn)	21	23	0	5	·	·	·	·	·
Cc1cccc(CSc2nnc(-c3ccccn3)n2N)c1	5	22	17	16	4	3	·	·	·
COc1cc2cc(-c3ccc(O)cc3O)nc(C)c2cc1OC	40*	51*	6	46*	-1	1	32*	43*	55*
Oc1ccc2ccccc2c1CNc1ccc(Br)cn1	46*	61*	2	37	16	8	63*	·	68*
CCCN1C(=O)/C(=C/C=C2\N(CC)c3ccccc3C2(C)C)SC1=S	26	8	13	8	10	2	·	·	·
N/C(Cc1ccc([N+](=O)[O-])cc1)=N\OC(=O)c1ccccc1F	72*	59*	9	64*	12	-6	72*	52*	54*
CCC(C)c1ccccc1N1CC(C(=O)NCCCn2nc(C)cc2C)CC1=O (stereo not drawn)	6	13	9	5	·	·	·	·	·
COC(=O)C1=C(CS(=O)(=O)c2cc(OC)ccc2OC)NC(=O)NC1c1ccc(O)c(OC)c1 (stereo not drawn)	-6	6	-21	6	-1	2	·	·	·
O=C(Nc1ccccc1Cl)C1C(c2ccccc2)C1(Cl)Cl (stereo not drawn)	23	40	-12	5	-17	33	·	·	·
O=[N+]([O-])c1ccc(Sc2ncccn2)c([N+](=O)[O-])c1	42*	53*	-38	37	65	-1	50*	·	40*
SMILES	tim10-1 inh	tim23-1 inh	PfHsp90 yeast 2	TIM10 inh	Calb FLC	SKKanGAS inh	tim10-1 confirm	TIM10 conf	tim23-1 conf
Cc1cccc(C(=O)N/N=C/c2cc(Br)c(Br)o2)c1	41*	60*	14	45*	20	-14	17	26	76*
COc1ccc(C2=CC(=O)N(Nc3ccccc3)C2=O)cc1	49*	81*	·	54*	-18	·	50*	55*	77*
O=C(O)c1ccc(S(=O)(=O)/N=C2\C=C(Nc3ccccc3F)C(=O)c3ccccc32)cc1	79*	81*	24	74*	-7	88*	84*	74*	89*
O=Cc1cc2ccccc2nc1SCCCF	64*	67*	-4	78*	?	-17	69*	72*	55*
O=C1c2ccccc2C(=O)c2c(Nc3ccc(CCO)cc3)ccc(O)c21	59*	57*	7	34	-5	83*	37*	·	51*
O=C(COC(=O)c1ccccc1NCCO)Nc1cc(C(F)(F)F)ccc1N1CCOCC1	24	27	2	17	-1	-2	·	·	·
Oc1ccccc1-c1cc(-c2cccc(F)c2)n[nH]1	41*	64*	6	23	-33	2	19	·	52*
COc1ccccc1C1CC(c2cccc(NS(C)(=O)=O)c2)=NN1S(=O)(=O)c1ccccc1 (stereo not drawn)	16	26	9	14	7	13	·	·	·
O=C(OCc1ccccc1)N1C=CC2CC1c1c(Cl)cccc12 (stereo not drawn)	·	·	7	·	·	·	·	·	·
CC1(C)CC(=O)C=C(NCC(O)c2ccccc2)C1 (stereo not drawn)	-5	4	7	-11	-4	1	·	·	·
Cc1ccc(C(=O)Nc2ccc(N3CCOCC3)nc2N2CCOCC2)cc1	14	11	1	18	8	-6	·	·	·
CCOC(=O)N1C(=O)[C@](c2ccc(Cl)cc2)(C(C)C)N1C(=O)OCC	42*	61*	-16	39	-15	8	42*	·	56*
Cc1ccc(-c2ccc(/C=C/C(=O)c3ccccc3)o2)cc1	62*	62*	8	67*	-8	-6	69*	67*	78*
CCOC(=O)N1CCN(c2nnc(-c3ccc(C)cc3)c3ccccc23)CC1	52*	61*	8	26	-6	11	34*	·	48*
COc1cccc(Nc2ccc([N+](=O)[O-])c3nonc23)c1	57*	70*	-15	30	?	4	22	·	78*
